Results: article PMC9838217, “Structure of SALL4 zinc finger domain reveals link between AT-rich DNA binding and Okihiro syndrome”
Residue numbers refer to the chain shown, from its start.

Columns and labels:
Assay in all cases: HT-SELEX; high values mean tight binding
Conditions in all cases: protein: recombinant; vector His6-GST; dsDNA, one strand shown
SALL4 ZFC4 WT (HT-SELEX) = target: T1, SALL4 ZFC4 WT (HT-SELEX) (Mus musculus, UniProt Q8BX22 870-940)
T1 sequence: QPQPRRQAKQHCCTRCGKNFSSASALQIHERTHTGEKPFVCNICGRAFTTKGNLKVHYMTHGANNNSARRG
Method in brief: (§1)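 Purified recombinant mouse SALL4 zinc finger cluster 4 (residues 870–940, 1 µg) and library DNA (1.5 µg first cycle, 200 ng later) were incubated for 10 min at room temperature in 100 µl of 10 mM Tris–HCl pH 7.5, 50 mM NaCl, poly(dI-dC) and DTT. After Ni2+ bead capture and up to 6 triplicate cycles of selection, DNA was MiSeq-sequenced and scanned for 6-mers. Binding signal is the fold change in each canonical k-mer's read fraction relative to the initial random library.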

[1] = target: T2, SALL4 ZFC4 R900W (HT-SELEX) (Mus musculus, UniProt Q8BX22 870-940, R900W)
T2 sequence: T1 sequence with R31W
Method in brief: as §1

[2] = target: T3, SALL4 ZFC4 G921D (HT-SELEX) (Mus musculus, UniProt Q8BX22 870-940, G921D)
T3 sequence: T1 sequence with G52D
Method in brief: as §1

Row | Sequence | binding signal (SALL4 ZFC4 WT (HT-SELEX)) [fold-change vs cycle 0] | binding signal [1] [fold-change vs cycle 0] | binding signal [2] [fold-change vs cycle 0]
1 | ATCCAT | 1.62 ± 0.0994 | 1.54 ± 0.0869 | 1.44 ± 0.0984
2 | ACGACT | 0.624 ± 0.0259 | 0.718 ± 0.0114 | 0.813 ± 0.0216
3 | ATGCGA | 0.525 ± 0.0387 | 0.556 ± 0.0155 | 0.689 ± 0.0646
4 | CTAGGA | 0.873 ± 0.029 | 0.993 ± 0.0392 | 0.975 ± 0.0202
5 | AGATGG | 0.853 ± 0.0339 | 0.933 ± 0.00507 | 0.962 ± 0.0157
6 | AAGCTG | 0.608 ± 0.0202 | 0.708 ± 0.0215 | 0.801 ± 0.0274
7 | AAACTG | 1.1 ± 0.0398 | 1.2 ± 0.0458 | 1.17 ± 0.0583
8 | GCTACA | 0.6 ± 0.0288 | 0.67 ± 0.0106 | 0.752 ± 0.0182
9 | CCTAGA | 0.844 ± 0.0425 | 0.937 ± 0.0552 | 0.97 ± 0.04
10 | AATAGG | 1.27 ± 0.0647 | 1.39 ± 0.0729 | 1.32 ± 0.0667
11 | GAACCA | 0.766 ± 0.0201 | 0.871 ± 0.0494 | 0.937 ± 0.0521
12 | GAGCAC | 0.415 ± 0.0413 | 0.537 ± 0.0508 | 0.674 ± 0.0417
13 | ACCATG | 0.8385 ± 0.0023 | 0.925 ± 0.0262 | 0.997 ± 0.0244
14 | CTGAAC | 0.859 ± 0.0362 | 0.995 ± 0.0342 | 1.01 ± 0.0412
15 | GAAATA | 2.68 ± 0.193 | 1.89 ± 0.115 | 1.72 ± 0.124
16 | GATGAA | 1.45 ± 0.0431 | 1.54 ± 0.0399 | 1.43 ± 0.0787
17 | TCGCAA | 0.451 ± 0.0135 | 0.483 ± 0.00786 | 0.616 ± 0.0634
18 | AGGGAT | 0.9983 ± 0.00779 | 1.11 ± 0.0341 | 1.07 ± 0.0457
19 | CTAAAG | 1.22 ± 0.0556 | 1.43 ± 0.0823 | 1.34 ± 0.112
20 | CAATGG | 0.767 ± 0.067 | 0.849 ± 0.0267 | 0.923 ± 0.0362
21 | GGAACA | 0.762 ± 0.0355 | 0.882 ± 0.0371 | 0.956 ± 0.0475
22 | CGGTTA | 0.677 ± 0.0447 | 0.748 ± 0.0385 | 0.801 ± 0.0326
23 | CTAACC | 0.863 ± 0.0299 | 0.983 ± 0.0562 | 1.01 ± 0.0396
24 | ATATGA | 3.11 ± 0.303 | 2.07 ± 0.156 | 1.85 ± 0.196
25 | GGCTTA | 0.5567 ± 0.00529 | 0.656 ± 0.0181 | 0.763 ± 0.0358
26 | ATGATC | 1.37 ± 0.0972 | 1.46 ± 0.0896 | 1.48 ± 0.0835
27 | ATGGTC | 0.721 ± 0.0351 | 0.8234 ± 0.00272 | 0.902 ± 0.0335
28 | AGCGAG | 0.337 ± 0.0112 | 0.393 ± 0.0228 | 0.519 ± 0.0797
29 | ATATGG | 1.44 ± 0.131 | 1.33 ± 0.0761 | 1.28 ± 0.0676
30 | CTGGAC | 0.396 ± 0.0407 | 0.495 ± 0.0552 | 0.584 ± 0.0722
